Assay [1] can be described thus: ATG_GRE_CIS: Attagene CIS-FACTORIAL HepG2 Assay for human Glucocorticoid Response Elements (GRE) (AID 2282947). Particulars: HepG2 GRE cis-reporter, Attagene multiplex mRNA; actives raise or lower the signal. The essentials: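 Cells (HepG2) bearing transfected cis-promoter reporter transcription units were treated with chemical for 24 hours. Reporter mRNA was measured via RT-PCR with capillary electrophoresis, and activity was fitted in both directions relative to DMSO.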

Assay [2] can be described thus: ATG_ISRE_CIS: Attagene CIS-FACTORIAL HepG2 Assay for human Interferon Regulatory Factor 1 (IRF1) binding to an Interferon-Stimulated Response Element (ISRE) (AID 2282948). Conditions: HepG2 ISRE cis-reporter (Attagene), mRNA transcription readout; actives raise or lower the signal. Summed up: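 Signal reflects induction or loss of ISRE-linked reporter mRNA in transiently transfected HepG2 cells after a 24 h treatment, detected by fluorescent RT-PCR fragments on capillary electrophoresis and normalised to DMSO.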

Assay [3] is described as follows: ATG_M_32_CIS: Attagene CIS-FACTORIAL HepG2 Assay for M32 Transcription Factor (Internal Marker) (AID 2282949).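 Note: background control marker of the multiplexed CIS panel rather than a real target.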 Conditions: HepG2 Attagene cis-factorial M32 reporter, mRNA; actives raise or lower the signal. Summed up:
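HepG2 transfectants (cis-regulated reporter transcription units) dosed 24 h. Reporter mRNA by RT-PCR plus CE, analysed as gain or loss relative to DMSO.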

A short description of assay [4]: ATG_M_06_CIS: Attagene CIS-FACTORIAL HepG2 Assay for M06 Transcription Factor (Internal Marker) (AID 2282950). Particulars: HepG2 Attagene CIS-FACTORIAL M06 internal marker reporter; actives raise or lower the signal. The essentials: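 Cells (HepG2, transiently carrying cis-driven reporter units) receive chemical for 24 h before RNA isolation. Reporter cDNA is PCR-amplified, FAM-labelled by primer extension, HpaI-digested and sized on a capillary analyser.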

For assay [5], the target named is Hepatocyte nuclear factor 6 (Homo sapiens) (UniProt Q9UBC0). In words: ATG_HNF6_CIS: Attagene CIS-FACTORIAL HepG2 Assay for human Hepatocyte Nuclear Factor 6 (HNF6) (AID 2282952). Conditions: HepG2 Attagene cis-factorial HNF6 reporter transcription; actives raise or lower the signal. The essentials: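 Endogenous factor activity read in transiently transfected HepG2 via promoter-regulated reporter transcripts. RNA harvested 24 h post-dosing, reverse-transcribed, PCR-amplified, FAM-labelled, HpaI-digested and resolved by capillary electrophoresis; fitted in both directions against DMSO.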
Sequence of Hepatocyte nuclear factor 6 (Homo sapiens) (Q9UBC0 whole entry, looked up): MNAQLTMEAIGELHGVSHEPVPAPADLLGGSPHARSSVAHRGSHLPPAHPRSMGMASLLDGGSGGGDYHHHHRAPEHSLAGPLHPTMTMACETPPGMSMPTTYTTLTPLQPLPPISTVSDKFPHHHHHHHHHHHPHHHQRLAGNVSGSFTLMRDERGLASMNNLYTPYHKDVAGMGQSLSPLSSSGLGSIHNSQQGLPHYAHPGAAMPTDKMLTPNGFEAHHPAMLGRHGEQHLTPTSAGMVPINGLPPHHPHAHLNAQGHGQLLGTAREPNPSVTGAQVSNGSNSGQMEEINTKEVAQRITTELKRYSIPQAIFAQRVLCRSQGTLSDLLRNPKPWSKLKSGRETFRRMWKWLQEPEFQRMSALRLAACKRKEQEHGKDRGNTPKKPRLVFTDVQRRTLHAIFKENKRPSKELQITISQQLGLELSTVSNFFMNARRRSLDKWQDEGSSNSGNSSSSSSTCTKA

The target of assay [6] is Heat shock factor protein 1 (Homo sapiens) (UniProt Q00613). In words: ATG_HSE_CIS: Attagene CIS-FACTORIAL HepG2 Assay for human Heat Shock Transcription Factor 1 (HSE) (AID 2282953). Particulars: HepG2 HSE cis-reporter, Attagene RNA transcription; actives raise or lower the signal. Summed up:
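Liver-derived HepG2 cells carry transiently introduced multiple reporter units governed by cis promoters. Reporter RNA measured 24 h post-dose through reverse transcription, PCR amplification, fluorescent labelling and capillary electrophoresis, normalised to DMSO.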

Assay [7] can be described thus: ATG_MRE_CIS: Attagene CIS-FACTORIAL HepG2 Assay for human Metal Responsive Element (MRE) (AID 2282954). Conditions: HepG2 MRE cis-reporter transcription, Attagene multiplex; actives raise or lower the signal. The essentials: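 Cells were transfected with cis-promoter reporter transcription units, then dosed for 24 h. RNA was reverse-transcribed, amplified, fluorescently labelled and resolved by capillary electrophoresis, and activity was fitted in both directions relative to DMSO.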

A short description of assay [8]: ATG_PBREM_CIS: Attagene CIS-FACTORIAL HepG2 Assay for human Phenobarbital-responsive Enhancer Module (PBREM) (AID 2282955). Conditions: HepG2 PBREM cis-reporter, Attagene multiplexed transcription; actives raise or lower the signal. The essentials: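 Readout: reporter mRNA, fluorescent RT-PCR fragments separated by capillary electrophoresis. System: HepG2 transiently transfected with cis-regulated reporter units. Exposure: 24 h. Analysis: bidirectional, DMSO baseline.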

Assay [9] has as its target Paired box protein Pax-6 (Homo sapiens) (UniProt P26367). The experiment in a line: ATG_Pax6_CIS: Attagene CIS-FACTORIAL HepG2 Assay for human Paired Box 6 (PAX6) (AID 2282956). Conditions: HepG2 CIS-FACTORIAL PAX6 reporter transcription, RNA readout; actives raise or lower the signal. Summed up: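 Values derive from bidirectional curve fitting of reporter mRNA signal relative to DMSO. HepG2 cells bearing transfected cis-regulated MRTUs were exposed for 24 h; transcripts were read by RT-PCR and capillary electrophoresis.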

Assay [10] can be described thus: ATG_PXRE_CIS: Attagene CIS-FACTORIAL HepG2 Assay for human Pregnane X Receptor Element (PXRE) (AID 2282957). Particulars: HepG2 Attagene CIS-FACTORIAL PXRE reporter, mRNA; actives raise or lower the signal. Summed up: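 Reporter transcripts under endogenous PXR-responsive cis-regulation quantified from total RNA of transfected HepG2 cells 24 h post-dosing, via RT-PCR with fluorescent primer extension and capillary electrophoresis. Gain or loss of signal fitted against DMSO baseline.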

Assay [11] can be described thus: ATG_PPRE_CIS: Attagene CIS-FACTORIAL HepG2 Assay for human Peroxisome Proliferator-activated Response Element (PPRE) (AID 2282958). Conditions: HepG2 PPRE cis-element reporter, Attagene transcription factor profiling; actives raise or lower the signal. Summed up: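 After human HepG2 hepatoma cells were transiently transfected with cis-promoter reporter constructs, they were exposed to test chemicals for 24 hours. Reporter RNA was then reverse-transcribed, PCR-amplified, FAM-labeled, HpaI-digested and quantified by capillary electrophoresis.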

The nature of assay [12]: ATG_RORE_CIS: Attagene CIS-FACTORIAL HepG2 Assay for human RAR-related Orphan Receptor Element (RORE) (AID 2282959). Particulars: HepG2 Attagene cis-factorial RORE reporter, mRNA; actives raise or lower the signal. Summed up:
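Measured here: transcript induction of a cis-regulated reporter in HepG2 cells transiently transfected via FuGene 6. After 24 h, RNA was processed by RT-PCR and fluorescent capillary electrophoresis; DMSO defined baseline activity.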

The nature of assay [13]: ATG_Sox_CIS: Attagene CIS-FACTORIAL HepG2 Assay for human SRY-box transcription factor (SOX) (AID 2282960). Conditions: HepG2 Attagene cis-factorial SOX reporter, mRNA; actives raise or lower the signal. Summed up: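 Using transiently transfected HepG2 cells, reporter transcription driven by cis elements was assessed 24 h after dosing. Signal was fluorescence of capillary-separated RT-PCR products, with DMSO defining baseline activity.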

For assay [14], the target named is Transcription factor Sp1 (Homo sapiens) (UniProt P08047). In words: ATG_Sp1_CIS: Attagene CIS-FACTORIAL HepG2 Assay for human Specificity Protein 1 (Sp1) (AID 2282961). Particulars: HepG2 Sp1 cis-reporter transcription, actives raise or lower the signal. Summed up:
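After transient transfection of HepG2 cells with cis-promoter reporter units and 24 h chemical treatment, reporter transcripts were quantified by RT-PCR and capillary electrophoresis fluorescence. Gain- and loss-of-signal fitted against DMSO.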

The nature of assay [15]: ATG_SREBP_CIS: Attagene CIS-FACTORIAL HepG2 Assay for human Sterol Regulatory Element Binding (SREBP) (AID 2282962). Conditions: HepG2 Attagene cis-factorial SREBP reporter, mRNA; actives raise or lower the signal. Summed up:
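Values derive from bidirectional curve fitting with DMSO as baseline. The underlying measurement is reporter mRNA from cis-element-regulated units in transiently transfected HepG2, quantified by RT-PCR and capillary electrophoresis after 24 h exposure.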

The target in assay [16] is Signal transducer and activator of transcription 3 (Homo sapiens) (UniProt P40763). The experiment in a line: ATG_STAT3_CIS: Attagene CIS-FACTORIAL HepG2 Assay for human Signal Transducer and Activator of Transcription 3 (STAT3) (AID 2282963). Conditions: HepG2, Attagene cis-factorial STAT3 reporter transcription; actives raise or lower the signal. Summed up:
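HepG2, MRTU-transfected, 24 h dosing. RNA → RT → PCR → FAM label → HpaI → CE. Bidirectional fit vs DMSO.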

Assay [17] is described as follows: ATG_TA_CIS: Attagene CIS-FACTORIAL HepG2 Assay for human TA Basal Promoter (AID 2282964). Conditions: HepG2 Attagene CIS-factorial TA basal promoter reporter; actives raise or lower the signal. The essentials: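 Background internal-marker endpoint from a 52-component HepG2 cis-reporter panel. Cells treated 24 h; reporter transcripts quantified via RT-PCR and CE fluorescence against DMSO baseline.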

Assay [18] concerns the target Hypoxia-inducible factor 1-alpha (Homo sapiens) (UniProt Q16665). In words: ATG_HIF1a_CIS: Attagene CIS-FACTORIAL HepG2 Assay for human Hypoxia Inducible Factor 1 (HIF1A) (AID 2282951). Particulars: HepG2 Attagene cis-factorial HIF1a reporter transcription; actives raise or lower the signal. Summed up:
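Endogenous-TF cis reporter readout, human HepG2 cells, 24 h incubation; mRNA detected via RT-PCR and capillary electrophoresis fluorescence; DMSO-normalised bidirectional fitting.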

The nature of assay [19]: ATG_TCF_b_cat_CIS: Attagene CIS-FACTORIAL HepG2 Assay for human T-Cell-Factor with beta-catenin (TCF/b-cat) (AID 2282965). Particulars: HepG2 TCF/beta-catenin cis-reporter transcription, actives raise or lower the signal. Summed up: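 HepG2 cells transiently transfected with multiple cis-promoter-regulated reporter transcription units, so endogenous transcription factor activity is measured. Reporter mRNA read 24 hours after dosing by RT-PCR, fluorescent labelling and capillary electrophoresis; bidirectional fitting against DMSO.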

In general, AC50 refers to the midpoint of the concentration-response curve, whichever way the signal moves.

Active and inactive are the calls of the source. Rule for the calls: active = hit-call score of the fitted dose curve at least 0.9, where 1 is the maximum; inactive = score below 0.9.

Sequence of Hypoxia-inducible factor 1-alpha (Homo sapiens) (Q16665 whole entry, looked up): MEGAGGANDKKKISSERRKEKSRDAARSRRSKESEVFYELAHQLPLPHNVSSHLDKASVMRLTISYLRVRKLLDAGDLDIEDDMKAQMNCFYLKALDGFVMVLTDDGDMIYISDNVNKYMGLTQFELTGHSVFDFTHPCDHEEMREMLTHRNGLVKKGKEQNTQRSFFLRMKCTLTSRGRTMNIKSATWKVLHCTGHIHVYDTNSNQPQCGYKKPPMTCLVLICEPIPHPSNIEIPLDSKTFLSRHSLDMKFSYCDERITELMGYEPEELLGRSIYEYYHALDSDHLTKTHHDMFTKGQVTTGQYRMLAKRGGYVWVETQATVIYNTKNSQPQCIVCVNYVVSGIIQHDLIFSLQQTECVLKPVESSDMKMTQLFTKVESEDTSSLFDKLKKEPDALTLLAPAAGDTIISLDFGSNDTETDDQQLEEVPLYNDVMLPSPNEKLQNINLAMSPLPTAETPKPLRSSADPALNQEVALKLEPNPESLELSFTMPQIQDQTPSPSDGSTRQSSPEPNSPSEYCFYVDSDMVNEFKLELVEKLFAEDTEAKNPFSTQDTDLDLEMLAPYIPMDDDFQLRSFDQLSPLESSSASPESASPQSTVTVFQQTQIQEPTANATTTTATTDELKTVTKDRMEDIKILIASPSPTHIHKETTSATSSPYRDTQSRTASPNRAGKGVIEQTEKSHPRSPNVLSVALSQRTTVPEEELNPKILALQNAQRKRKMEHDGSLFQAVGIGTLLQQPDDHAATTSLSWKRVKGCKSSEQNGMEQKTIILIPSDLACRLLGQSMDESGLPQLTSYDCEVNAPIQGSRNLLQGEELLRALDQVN
Sequence of Signal transducer and activator of transcription 3 (Homo sapiens) (P40763 whole entry, looked up): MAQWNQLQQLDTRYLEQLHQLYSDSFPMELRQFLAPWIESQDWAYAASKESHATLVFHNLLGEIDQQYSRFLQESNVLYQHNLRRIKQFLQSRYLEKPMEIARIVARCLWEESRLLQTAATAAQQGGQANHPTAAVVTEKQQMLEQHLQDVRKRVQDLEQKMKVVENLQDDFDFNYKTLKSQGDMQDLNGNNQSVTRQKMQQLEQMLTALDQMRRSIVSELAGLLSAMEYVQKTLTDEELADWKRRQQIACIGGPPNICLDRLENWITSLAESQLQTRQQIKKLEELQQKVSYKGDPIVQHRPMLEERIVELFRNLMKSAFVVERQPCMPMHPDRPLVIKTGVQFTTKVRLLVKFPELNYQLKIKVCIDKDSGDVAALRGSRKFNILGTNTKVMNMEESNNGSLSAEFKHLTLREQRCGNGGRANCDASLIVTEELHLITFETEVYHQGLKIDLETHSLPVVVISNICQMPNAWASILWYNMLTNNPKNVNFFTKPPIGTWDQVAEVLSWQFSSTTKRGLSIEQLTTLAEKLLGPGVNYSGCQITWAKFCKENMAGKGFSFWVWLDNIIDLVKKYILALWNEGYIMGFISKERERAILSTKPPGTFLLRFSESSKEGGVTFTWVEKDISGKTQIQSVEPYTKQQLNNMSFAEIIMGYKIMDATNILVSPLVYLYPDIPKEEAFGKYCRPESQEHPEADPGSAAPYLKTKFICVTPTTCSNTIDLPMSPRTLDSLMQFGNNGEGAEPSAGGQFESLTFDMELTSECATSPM
Sequence of Transcription factor Sp1 (Homo sapiens) (P08047 whole entry, looked up): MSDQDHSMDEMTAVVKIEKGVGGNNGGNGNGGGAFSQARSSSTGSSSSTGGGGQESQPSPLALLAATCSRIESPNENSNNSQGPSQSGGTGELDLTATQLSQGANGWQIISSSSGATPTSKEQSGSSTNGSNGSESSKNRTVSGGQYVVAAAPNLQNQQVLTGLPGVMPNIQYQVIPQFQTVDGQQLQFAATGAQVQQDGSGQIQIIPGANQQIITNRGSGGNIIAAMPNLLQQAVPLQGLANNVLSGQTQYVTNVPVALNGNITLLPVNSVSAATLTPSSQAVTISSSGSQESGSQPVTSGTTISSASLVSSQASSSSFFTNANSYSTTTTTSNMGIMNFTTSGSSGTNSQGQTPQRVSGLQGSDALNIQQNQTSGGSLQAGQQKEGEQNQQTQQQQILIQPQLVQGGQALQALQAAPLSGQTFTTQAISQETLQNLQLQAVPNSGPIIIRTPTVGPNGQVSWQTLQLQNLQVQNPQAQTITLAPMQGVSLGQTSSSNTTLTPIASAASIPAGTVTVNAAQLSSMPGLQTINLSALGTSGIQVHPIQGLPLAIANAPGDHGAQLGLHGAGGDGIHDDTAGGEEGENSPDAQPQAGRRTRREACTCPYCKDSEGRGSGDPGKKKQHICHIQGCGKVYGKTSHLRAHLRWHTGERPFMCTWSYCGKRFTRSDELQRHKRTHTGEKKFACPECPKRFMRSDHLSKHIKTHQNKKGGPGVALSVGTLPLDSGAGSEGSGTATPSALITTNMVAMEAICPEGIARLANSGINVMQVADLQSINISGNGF
Sequence of Heat shock factor protein 1 (Homo sapiens) (Q00613 whole entry, looked up): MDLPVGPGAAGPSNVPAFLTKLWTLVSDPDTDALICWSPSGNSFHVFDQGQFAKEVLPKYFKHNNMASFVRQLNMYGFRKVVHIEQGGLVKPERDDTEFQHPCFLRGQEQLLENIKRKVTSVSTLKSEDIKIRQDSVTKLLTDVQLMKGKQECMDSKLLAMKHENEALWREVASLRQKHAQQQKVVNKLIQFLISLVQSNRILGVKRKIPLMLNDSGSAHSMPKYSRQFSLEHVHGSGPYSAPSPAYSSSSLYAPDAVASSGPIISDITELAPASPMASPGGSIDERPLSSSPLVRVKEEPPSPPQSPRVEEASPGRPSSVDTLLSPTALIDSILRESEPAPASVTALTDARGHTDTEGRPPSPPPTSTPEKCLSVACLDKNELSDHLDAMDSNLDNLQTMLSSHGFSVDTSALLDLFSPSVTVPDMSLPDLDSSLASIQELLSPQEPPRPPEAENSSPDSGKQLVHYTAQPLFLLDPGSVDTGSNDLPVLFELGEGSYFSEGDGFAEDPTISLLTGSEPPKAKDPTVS
Sequence of Paired box protein Pax-6 (Homo sapiens) (P26367 whole entry, looked up): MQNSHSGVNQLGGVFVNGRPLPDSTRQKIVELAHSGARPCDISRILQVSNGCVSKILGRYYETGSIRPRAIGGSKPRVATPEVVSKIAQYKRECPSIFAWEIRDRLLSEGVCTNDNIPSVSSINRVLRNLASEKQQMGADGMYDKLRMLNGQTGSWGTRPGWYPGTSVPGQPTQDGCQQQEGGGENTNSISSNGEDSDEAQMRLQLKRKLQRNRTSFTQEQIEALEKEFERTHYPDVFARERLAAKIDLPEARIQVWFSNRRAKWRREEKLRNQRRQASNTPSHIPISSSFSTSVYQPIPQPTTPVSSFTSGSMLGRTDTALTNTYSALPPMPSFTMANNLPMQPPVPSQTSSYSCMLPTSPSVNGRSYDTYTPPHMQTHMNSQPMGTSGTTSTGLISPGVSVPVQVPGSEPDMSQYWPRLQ

With `Cc1ccc(-c2ccccc2)cc1`, the compound was called inactive in assay [1], in [2], in assay [3], in assay [4], in assay [5] and in assay [6]. For the same compound, the compound was called inactive in [7], in [8], in [9], in assay [11], in assay [12] and in assay [13]. Besides, the result in assay [14], in [15], in [16] and in [17] was inactive. For the same compound, the half-maximal activity concentration (AC50) in [10] was 27.3 µM (active).

`CC(CN=Cc1ccccc1O)N=Cc1ccccc1O` (centres undefined): the outcome in assay [1], in assay [2], in [3], in assay [4], in assay [5] and in assay [8] was inactive. In addition, the compound was classed as inactive in assay [10], in assay [11], in assay [12], in assay [13], in [14] and in assay [15]. In addition, the outcome in assay [16], in assay [17] and in assay [19] was inactive. The concentration at half-maximal activity (AC50) in [18] is 72.3 µM (active); in [7], 26.8 µM (active).

Turning to `COc1cc(CCC(C)=O)ccc1O`, the result in [1], in assay [2], in [3], in assay [4], in assay [18] and in assay [5] was inactive. Besides, the call in assay [6], in assay [7], in [9], in assay [10], in [11] and in assay [12] was inactive. Also, the result in assay [13], in assay [14], in [15], in assay [16] and in assay [19] was inactive.

For the compound `CC(=O)O[C@H]1C[C@@H]2CC[C@@]1(C)C2(C)C`, the call in assay [1], in [2], in assay [3], in assay [4], in [18] and in [5] was inactive. The outcome in [6], in assay [7], in assay [9], in assay [10], in [12] and in [13] was inactive. Further, the outcome in [14], in assay [15], in assay [16], in [17] and in [19] was inactive.

`CC=Cc1ccc(OCC)c(O)c1`: the call in assay [1], in assay [2], in assay [3], in assay [4], in assay [18] and in assay [5] was inactive. The compound was classed as inactive in assay [6], in assay [7], in assay [8], in assay [11], in [12] and in assay [14]. The outcome in [15], in assay [16], in assay [17] and in assay [19] was inactive. For the same compound, the AC50 in [10] was 65.8 µM (active).

For `CCCSc1ccc2nc(NC(=O)OC)[nH]c2c1`, the call in assay [1], in assay [2], in assay [3], in assay [4], in [5] and in assay [6] was inactive. Also, the result in [7], in assay [9], in assay [10], in assay [11], in assay [12] and in assay [13] was inactive. Further, the compound was called inactive in [15], in [16], in [17] and in assay [19].

Regarding `C=CC(C)(O)CCC=C(C)C` (centres undefined), the compound was called inactive in assay [1], in [2], in assay [3], in [4], in [18] and in [5]. The compound was called inactive in assay [7], in assay [8], in assay [9], in assay [14], in assay [15] and in [16]. The AC50 in [10] was 46.9 µM (active).

With `CCCCC(CC)C(=O)OC(C)C` (centres undefined), the result in assay [1], in [2], in [3], in assay [4], in assay [18] and in assay [5] was inactive. Further, the compound was classed as inactive in assay [7], in assay [9], in [10], in [12], in [14] and in assay [15]. Besides, the outcome in assay [16], in assay [17] and in assay [19] was inactive.

The values above are taken from PubChem BioAssay (EPA / NIEHS).
